Data published in PubChem BioAssay (NCI).
The panel holds about 83,000 compounds, 20% with a hit somewhere; the sample as a whole holds those more often.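 In brief: 96-well plates, 48 h treatment, single concentration, percent growth endpoint.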 Values without a mark were called inactive. Active and inactive are the calls of the source. The calls were made as follows: active = growth percent below 10; inactive = the rest.

What was measured:
Assay in all cases: NCI-60 one-dose screen, 48 h (100 = growth as untreated, 0 = no growth, -100 = all killed)
Settings in all cases: 10 µM unless noted
NCI-H23 lung = system: NCI-H23 lung
NCI-H226 lung = system: NCI-H226 lung
NCI-H322M lung = system: NCI-H322M lung
HOP-62 NSCLC = system: HOP-62 NSCLC
NCI-H460 lung = system: NCI-H460 lung
HOP-92 NSCLC = system: HOP-92 NSCLC
NCI-H522 lung = system: NCI-H522 lung
A549/ATCC NSCLC = system: A549/ATCC NSCLC
786-0 renal = system: 786-0 renal
COLO 205 colon = system: COLO 205 colon

Row | Compound | growth (NCI-H23 lung) | growth (NCI-H226 lung) | growth (NCI-H322M lung) [%] | growth (HOP-62 NSCLC) | growth (NCI-H460 lung) | growth (HOP-92 NSCLC) | growth (NCI-H522 lung) | growth (A549/ATCC NSCLC) [%] | growth (786-0 renal) | growth (COLO 205 colon)
1 | Cc1nnc(/N=C2\NC(=O)/C(=C/c3ccsc3)S2)s1 | 89.8% | 96% | 92.2 | 80.8% | 67.5% | 96.6% | 78.1% | 100 | 94.6% | 92.2%
2 | COc1ccc2[nH]c(=O)c(/C=C/C(=O)c3ccccc3OC)cc2c1 | 21.3% | 38.9% | 18.3 | 8.67% (active) | 1.79% (active) | -12% (active) | 3.93% (active) | 10.4 | 8.21% (active) | 20.4%
3 | COc1ccc2[nH]c3nc4cnccc4cc3c2c1 | 95.2% | 111% | 105 | 96.3% | 103% | 139% | 87.3% | 99.6 | 104% | 111%
4 | c1ccc(-c2n(Cc3ccc4ccccc4n3)cc[n+]2Cc2ccc3ccccc3c2)cc1 | 2.93% (active) | 9.5% (active) | 23.6 | 16.5% | 6.08% (active) | -32.4% (active) | 2.04% (active) | 45.3 | 26.2% | -77.5% (active)
5 | OCCNc1nc(NCCO)nc(Nc2ccc(C3=NN(c4cc(Cl)cc(Cl)c4)C(c4ccccc4)C3)cc2)n1 (stereo not given) | 50.1% | 96.2% | 57.6 | 29.1% | 23.7% | 72.1% | 48.1% | 35.9 | 40.3% | 34.4%
6 | COc1cc(C(=O)Nc2cc(OC)c3ccn(C)c3c2)cc2c1C[C@]1(C)CC[C@@H](O)C(C)(C)[C@H]1O2 | 30.3% | 76.7% | 57.3 | 11.7% | 14% | 8.71% (active) | -3.97% (active) | 24.1 | 0.587% (active) | 3.69% (active)
7 | OCCNc1nc(NCCO)nc(Nc2ccc(C3=NN(c4ccc(Cl)cc4)C(c4ccc(Cl)cc4)C3)cc2)n1 (stereo not given) | 70.4% | 104% | 50.7 | 47.2% | 36.2% | 81.9% | 63.9% | 50.9 | 16.7% | 65.5%
8 | COc1ccc([C@H]2[C@@H](F)C(=O)N2c2cc(OC)c(OC)c(OC)c2)cc1F | 21.3% | 59% | 46.4 | 31.8% | 7.06% (active) | 32.3% | -8.46% (active) | 15.3 | 22.9% | -68% (active)
9 | CCOC(=O)CC[C@H](NC(=O)c1ccc(NC)c2ccccc12)C(=O)OCC | 105% | 100% | 106 | 93.6% | 101% | 92.3% | 91.2% | 89.9 | 102% | 106%
10 | O=CN1N=C(c2ccc3c(c2)OCO3)CC1c1cccc(Nc2ccnc3cc(C(F)(F)F)ccc23)c1 (stereo not given) | 68.9% | 69.2% | 107 | 81.2% | 86.4% | 73% | 68.3% | 83.9 | 90.7% | 67.5%
11 | CCOC(=O)/C(=C/c1c(-c2ccccc2)[nH]c2ccccc12)C(=O)c1ccc(Cl)cc1 | 55% | 71.3% | 78.6 | 48% | 33.1% | 13.5% | 19.8% | 39.6 | 26.5% | 63.2%
12 | Cc1nc2sc(C(=O)Nc3ccccc3Cl)c(N)c2cc1C(C)O (stereo not given) | 93.5% | 93.1% | 91.1 | 75.8% | 98.8% | 83.3% | 74% | 75.6 | 84.8% | 60.2%
13 | C=C(C)[C@@H]1CC[C@]2(C(=O)N3CCN(C)CC3)CC[C@]3(C)[C@H](CC[C@@H]4[C@@]5(C)C/C(=C/c6ccco6)C(=O)C(C)(C)[C@@H]5CC[C@]43C)[C@@H]12 | 79.9% | 86.4% | 79.9 | 73.6% | 64.9% | 55.7% | 74% | 60.6 | 71.2% | 74.6%
14 | CCOC(=O)c1c(C)nc2c(c1N)/C(=C/c1cccs1)C(=O)N2c1ccc(OC)cc1 | 43.9% | 40.5% | 70.6 | 10.2% | 34.1% | 22% | 29.8% | 34.5 | 5.33% (active) | 63.2%
15 | Cc1cccc(C)c1NCc1nnc(-c2ccc(O)cc2)o1 | 91.1% | 95.5% | 98.9 | 111% | 96.9% | 88.3% | 97.1% | 104 | 102% | 97.3%
16 | CC(/C=C/c1ccccc1)=N/NC(=O)c1ccncc1 | 98.2% | 104% | 99.7 | 103% | 102% | 77.8% | 92.9% | 93.4 | 103% | 119%
